Experimental data published in paper PMC7862700, “An all-to-all approach to the identification of sequence-specific readers for epigenetic DNA modifications on cytosine”.

How the values were obtained:
Test in all cases: DAPPL (digital affinity profiling via proximity ligation, sequencing); 10 mM Tris-HCl pH 7.5, 50 mM NaCl, 1 mM DTT, 4% glycerol, room temperature, 30 min; GST-TFs on glutathione beads, 16-mer random dsDNA library, 0.1% formaldehyde crosslink after washing; high values mean tight binding
[1] = biological target: T1, FLI1 (Homo sapiens, UniProt Q01543 1-452); details: protein: recombinant; tags: N-terminal GST; dsDNA, one strand shown
T1 sequence: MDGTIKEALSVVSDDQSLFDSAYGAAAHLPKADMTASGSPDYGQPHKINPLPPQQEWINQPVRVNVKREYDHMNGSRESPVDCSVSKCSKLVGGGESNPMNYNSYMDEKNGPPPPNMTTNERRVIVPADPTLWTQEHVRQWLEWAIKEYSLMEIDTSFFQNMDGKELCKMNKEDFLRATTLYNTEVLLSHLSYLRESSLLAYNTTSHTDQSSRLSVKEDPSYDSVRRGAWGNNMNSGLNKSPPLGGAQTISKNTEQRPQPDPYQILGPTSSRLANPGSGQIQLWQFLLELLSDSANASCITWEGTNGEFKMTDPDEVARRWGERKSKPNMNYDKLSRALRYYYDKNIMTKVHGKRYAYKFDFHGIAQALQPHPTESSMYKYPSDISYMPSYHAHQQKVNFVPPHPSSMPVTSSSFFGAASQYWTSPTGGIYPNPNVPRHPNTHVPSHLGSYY
In short: (§1)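 Each value of binding signal is a hexamer's read frequency for a factor divided by the same hexamer's frequency in the tag-only sample. Barcoded, bead-captured GST fusions of human transcription factors made in yeast were pooled with that sample and incubated with 200 nmole of a random double-stranded 16-mer DNA library in Tris/NaCl/DTT/glycerol buffer at room temperature for 30 min. Washing, 0.1% formaldehyde crosslinking, proximity ligation, PCR and Illumina NextSeq500 sequencing followed.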

[2] = biological target: T2, ELK1 (Homo sapiens, UniProt P19419 1-428); details: protein: recombinant; tags: N-terminal GST; dsDNA, one strand shown
T2 sequence: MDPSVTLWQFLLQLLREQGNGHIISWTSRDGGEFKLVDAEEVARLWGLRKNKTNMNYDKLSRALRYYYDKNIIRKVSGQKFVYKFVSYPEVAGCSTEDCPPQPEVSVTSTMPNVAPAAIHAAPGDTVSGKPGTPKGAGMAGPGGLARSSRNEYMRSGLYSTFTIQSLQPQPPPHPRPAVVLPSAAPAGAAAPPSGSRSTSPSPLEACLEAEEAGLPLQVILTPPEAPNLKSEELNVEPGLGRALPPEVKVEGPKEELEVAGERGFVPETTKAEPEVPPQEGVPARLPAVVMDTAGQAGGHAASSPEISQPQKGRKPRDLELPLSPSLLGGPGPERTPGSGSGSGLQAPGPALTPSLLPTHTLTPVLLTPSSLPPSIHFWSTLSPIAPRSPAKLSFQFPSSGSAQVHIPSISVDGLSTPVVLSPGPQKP
In short: as §1

[3] = biological target: T3, GABPA (Homo sapiens, UniProt Q06546 1-454); details: protein: recombinant; tags: N-terminal GST; dsDNA, one strand shown
T3 sequence: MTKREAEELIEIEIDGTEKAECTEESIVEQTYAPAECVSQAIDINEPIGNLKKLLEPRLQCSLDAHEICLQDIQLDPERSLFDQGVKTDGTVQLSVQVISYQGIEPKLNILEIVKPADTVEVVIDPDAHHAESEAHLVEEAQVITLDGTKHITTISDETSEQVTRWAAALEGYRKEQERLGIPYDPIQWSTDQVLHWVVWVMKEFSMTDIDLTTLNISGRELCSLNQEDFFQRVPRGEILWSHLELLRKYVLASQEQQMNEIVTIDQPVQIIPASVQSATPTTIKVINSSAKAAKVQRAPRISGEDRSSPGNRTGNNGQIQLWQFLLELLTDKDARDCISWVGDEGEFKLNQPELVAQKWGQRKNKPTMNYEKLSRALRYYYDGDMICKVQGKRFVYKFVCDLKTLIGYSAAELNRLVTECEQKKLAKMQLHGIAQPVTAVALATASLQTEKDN
In short: as §1

[4] = biological target: T4, ERG (Homo sapiens, UniProt P11308 1-479); details: protein: recombinant; tags: N-terminal GST; dsDNA, one strand shown
T4 sequence: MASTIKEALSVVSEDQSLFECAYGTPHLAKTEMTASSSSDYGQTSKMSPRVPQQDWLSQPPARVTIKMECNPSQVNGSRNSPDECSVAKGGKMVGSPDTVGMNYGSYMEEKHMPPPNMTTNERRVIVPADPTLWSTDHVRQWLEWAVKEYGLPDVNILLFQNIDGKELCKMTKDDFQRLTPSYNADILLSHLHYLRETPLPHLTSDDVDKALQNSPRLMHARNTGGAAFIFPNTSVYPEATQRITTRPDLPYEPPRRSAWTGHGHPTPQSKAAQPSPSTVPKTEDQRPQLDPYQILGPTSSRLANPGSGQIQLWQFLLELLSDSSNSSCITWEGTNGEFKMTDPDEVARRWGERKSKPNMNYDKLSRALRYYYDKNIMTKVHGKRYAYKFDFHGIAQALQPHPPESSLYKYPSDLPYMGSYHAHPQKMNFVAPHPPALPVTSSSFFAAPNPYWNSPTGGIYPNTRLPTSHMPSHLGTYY
In short: as §1

[5] = biological target: ELF1 (Homo sapiens, UniProt P32519 1-619); details: protein: recombinant; tags: N-terminal GST; dsDNA, one strand shown
Chain of ELF1 (P32519 whole entry): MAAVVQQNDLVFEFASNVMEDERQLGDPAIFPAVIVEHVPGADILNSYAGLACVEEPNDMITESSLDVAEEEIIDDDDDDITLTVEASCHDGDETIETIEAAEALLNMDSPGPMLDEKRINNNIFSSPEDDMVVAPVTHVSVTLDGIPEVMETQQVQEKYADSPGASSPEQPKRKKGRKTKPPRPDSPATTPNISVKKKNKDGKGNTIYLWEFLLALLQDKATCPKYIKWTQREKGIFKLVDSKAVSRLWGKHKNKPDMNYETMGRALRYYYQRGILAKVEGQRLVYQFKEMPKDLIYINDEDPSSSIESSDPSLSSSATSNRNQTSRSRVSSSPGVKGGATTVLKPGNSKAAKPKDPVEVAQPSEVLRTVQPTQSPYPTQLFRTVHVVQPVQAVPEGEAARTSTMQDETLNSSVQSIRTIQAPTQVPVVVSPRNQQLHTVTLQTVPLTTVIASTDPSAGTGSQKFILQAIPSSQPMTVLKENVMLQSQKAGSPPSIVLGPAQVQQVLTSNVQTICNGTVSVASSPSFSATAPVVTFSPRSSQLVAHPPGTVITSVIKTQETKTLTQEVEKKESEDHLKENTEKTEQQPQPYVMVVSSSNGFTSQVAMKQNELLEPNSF
In short: as §1

[6] = biological target: T5, EHF (Homo sapiens, UniProt Q9NZC4 1-300); details: protein: recombinant; tags: N-terminal GST; dsDNA, one strand shown
T5 sequence: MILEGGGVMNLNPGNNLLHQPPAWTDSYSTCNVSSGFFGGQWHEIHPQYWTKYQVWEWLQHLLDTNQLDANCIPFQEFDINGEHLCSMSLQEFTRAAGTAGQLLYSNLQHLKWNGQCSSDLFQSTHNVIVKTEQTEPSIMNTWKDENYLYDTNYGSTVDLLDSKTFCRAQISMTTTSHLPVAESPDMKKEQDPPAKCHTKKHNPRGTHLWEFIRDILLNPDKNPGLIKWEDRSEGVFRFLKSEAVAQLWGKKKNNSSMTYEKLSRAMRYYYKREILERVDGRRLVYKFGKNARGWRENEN
In short: as §1

[7] = biological target: SPI1 (Homo sapiens, UniProt P17947 1-270); details: protein: recombinant; tags: N-terminal GST; dsDNA, one strand shown
In short: as §1

[8] = biological target: SPIB (Homo sapiens, UniProt Q01892 1-262); details: protein: recombinant; tags: N-terminal GST; dsDNA, one strand shown
Chain of SPIB (Q01892 whole entry): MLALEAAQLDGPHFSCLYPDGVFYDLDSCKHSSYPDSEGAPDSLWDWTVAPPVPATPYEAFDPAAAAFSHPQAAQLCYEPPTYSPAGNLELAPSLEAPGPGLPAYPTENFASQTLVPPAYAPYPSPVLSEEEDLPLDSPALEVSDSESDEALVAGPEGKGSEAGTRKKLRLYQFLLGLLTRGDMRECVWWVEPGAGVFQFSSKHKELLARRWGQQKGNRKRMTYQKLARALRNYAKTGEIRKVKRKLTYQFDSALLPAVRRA
In short: as §1

[9] = biological target: T6, ELK3 (Homo sapiens, UniProt P41970 1-407); details: protein: recombinant; tags: N-terminal GST; dsDNA, one strand shown
T6 sequence: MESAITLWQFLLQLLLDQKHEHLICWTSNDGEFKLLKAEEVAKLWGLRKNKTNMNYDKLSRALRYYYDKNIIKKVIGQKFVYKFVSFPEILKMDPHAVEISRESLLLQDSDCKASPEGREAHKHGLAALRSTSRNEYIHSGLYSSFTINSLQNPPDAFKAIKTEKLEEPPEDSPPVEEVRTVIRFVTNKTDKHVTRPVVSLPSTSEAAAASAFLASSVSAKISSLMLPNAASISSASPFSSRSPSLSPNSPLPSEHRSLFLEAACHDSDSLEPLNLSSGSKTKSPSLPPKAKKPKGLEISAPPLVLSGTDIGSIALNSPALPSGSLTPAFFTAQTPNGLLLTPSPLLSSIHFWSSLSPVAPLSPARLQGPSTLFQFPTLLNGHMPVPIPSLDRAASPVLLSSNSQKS
In short: as §1

[10] = biological target: ETV5 (Homo sapiens, UniProt P41161 1-510); details: protein: recombinant; tags: N-terminal GST; dsDNA, one strand shown
Chain of ETV5 (P41161 whole entry): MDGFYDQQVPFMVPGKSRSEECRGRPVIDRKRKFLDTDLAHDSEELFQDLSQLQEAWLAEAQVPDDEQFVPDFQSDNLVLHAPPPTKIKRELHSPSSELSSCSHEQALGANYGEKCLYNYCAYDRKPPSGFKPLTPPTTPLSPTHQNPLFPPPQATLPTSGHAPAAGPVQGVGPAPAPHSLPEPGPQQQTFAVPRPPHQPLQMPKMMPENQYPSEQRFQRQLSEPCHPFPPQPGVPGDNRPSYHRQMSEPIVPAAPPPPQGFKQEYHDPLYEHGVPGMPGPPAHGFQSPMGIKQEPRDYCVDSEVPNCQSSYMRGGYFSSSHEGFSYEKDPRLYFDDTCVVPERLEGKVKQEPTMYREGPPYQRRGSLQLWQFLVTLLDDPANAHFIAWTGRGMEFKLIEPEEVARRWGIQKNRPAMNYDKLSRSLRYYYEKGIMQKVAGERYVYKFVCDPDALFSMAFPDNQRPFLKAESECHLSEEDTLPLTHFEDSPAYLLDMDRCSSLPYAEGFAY
In short: as §1

[11] = biological target: HSF1 (Homo sapiens, UniProt Q00613 1-529); details: protein: recombinant; tags: N-terminal GST; chain copies: 3; dsDNA, one strand shown
Chain of HSF1 (Q00613 whole entry): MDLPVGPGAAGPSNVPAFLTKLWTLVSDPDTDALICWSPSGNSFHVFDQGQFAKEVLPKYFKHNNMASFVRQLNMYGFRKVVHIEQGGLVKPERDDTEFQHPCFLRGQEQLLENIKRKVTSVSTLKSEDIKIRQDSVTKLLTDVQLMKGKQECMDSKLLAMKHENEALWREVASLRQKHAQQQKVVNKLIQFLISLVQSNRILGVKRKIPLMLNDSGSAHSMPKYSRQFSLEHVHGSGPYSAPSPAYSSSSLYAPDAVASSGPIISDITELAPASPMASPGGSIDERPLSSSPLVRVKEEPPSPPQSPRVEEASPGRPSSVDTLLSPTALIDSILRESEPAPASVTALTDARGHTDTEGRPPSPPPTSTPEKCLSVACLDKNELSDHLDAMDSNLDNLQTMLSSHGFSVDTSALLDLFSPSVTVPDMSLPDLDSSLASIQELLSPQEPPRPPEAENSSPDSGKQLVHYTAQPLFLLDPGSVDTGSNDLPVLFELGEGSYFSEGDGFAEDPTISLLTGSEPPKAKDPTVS
In short: as §1

[12] = biological target: T7, SPIC (Homo sapiens, UniProt Q8N5J4 1-248); details: protein: recombinant; tags: N-terminal GST; dsDNA, one strand shown
T7 sequence: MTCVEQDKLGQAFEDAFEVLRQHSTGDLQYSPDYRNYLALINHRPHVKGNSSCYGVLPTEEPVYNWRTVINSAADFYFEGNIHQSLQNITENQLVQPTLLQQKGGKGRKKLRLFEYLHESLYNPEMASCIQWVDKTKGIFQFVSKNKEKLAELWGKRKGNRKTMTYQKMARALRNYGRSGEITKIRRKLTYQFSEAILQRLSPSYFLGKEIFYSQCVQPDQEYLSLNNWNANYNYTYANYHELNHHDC
In short: as §1

[13] = biological target: ELF4 (Homo sapiens, UniProt Q99607 1-663); details: protein: recombinant; tags: N-terminal GST; dsDNA, one strand shown
Chain of ELF4 (Q99607 whole entry): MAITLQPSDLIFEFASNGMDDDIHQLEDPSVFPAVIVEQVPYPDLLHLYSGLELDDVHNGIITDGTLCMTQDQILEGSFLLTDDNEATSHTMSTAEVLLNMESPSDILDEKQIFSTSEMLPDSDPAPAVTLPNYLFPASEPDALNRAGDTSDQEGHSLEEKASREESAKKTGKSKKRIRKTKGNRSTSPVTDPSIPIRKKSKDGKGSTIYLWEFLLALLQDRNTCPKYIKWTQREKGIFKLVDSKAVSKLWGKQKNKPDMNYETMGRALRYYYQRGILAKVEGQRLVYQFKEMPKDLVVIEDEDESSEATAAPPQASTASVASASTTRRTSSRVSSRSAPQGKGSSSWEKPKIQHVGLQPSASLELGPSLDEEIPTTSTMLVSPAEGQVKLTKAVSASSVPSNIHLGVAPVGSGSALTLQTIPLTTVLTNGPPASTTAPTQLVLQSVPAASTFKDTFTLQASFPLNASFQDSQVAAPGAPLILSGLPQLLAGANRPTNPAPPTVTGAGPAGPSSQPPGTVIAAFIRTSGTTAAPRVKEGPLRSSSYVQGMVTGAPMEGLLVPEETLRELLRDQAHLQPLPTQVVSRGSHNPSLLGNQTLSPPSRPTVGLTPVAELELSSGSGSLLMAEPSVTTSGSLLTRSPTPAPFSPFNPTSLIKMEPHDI
In short: as §1

[14] = biological target: T8, ELK4 (Homo sapiens, UniProt P28324-2 1-405); details: protein: recombinant; tags: N-terminal GST; dsDNA, one strand shown
T8 sequence: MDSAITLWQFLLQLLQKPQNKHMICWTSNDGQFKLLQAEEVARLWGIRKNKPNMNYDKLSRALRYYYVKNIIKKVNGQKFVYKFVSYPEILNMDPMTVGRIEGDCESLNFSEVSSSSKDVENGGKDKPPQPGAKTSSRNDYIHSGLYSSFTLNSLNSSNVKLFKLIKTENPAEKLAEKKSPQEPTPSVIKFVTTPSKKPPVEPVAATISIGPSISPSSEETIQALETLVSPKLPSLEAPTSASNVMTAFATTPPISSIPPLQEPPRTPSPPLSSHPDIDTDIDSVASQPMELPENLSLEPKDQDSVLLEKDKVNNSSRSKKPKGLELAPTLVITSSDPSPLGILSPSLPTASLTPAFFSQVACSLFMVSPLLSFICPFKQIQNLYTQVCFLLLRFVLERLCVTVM
In short: as §1

[15] = biological target: T9, ETV2 (Homo sapiens, UniProt O00321 1-342); details: protein: recombinant; tags: N-terminal GST; dsDNA, one strand shown
T9 sequence: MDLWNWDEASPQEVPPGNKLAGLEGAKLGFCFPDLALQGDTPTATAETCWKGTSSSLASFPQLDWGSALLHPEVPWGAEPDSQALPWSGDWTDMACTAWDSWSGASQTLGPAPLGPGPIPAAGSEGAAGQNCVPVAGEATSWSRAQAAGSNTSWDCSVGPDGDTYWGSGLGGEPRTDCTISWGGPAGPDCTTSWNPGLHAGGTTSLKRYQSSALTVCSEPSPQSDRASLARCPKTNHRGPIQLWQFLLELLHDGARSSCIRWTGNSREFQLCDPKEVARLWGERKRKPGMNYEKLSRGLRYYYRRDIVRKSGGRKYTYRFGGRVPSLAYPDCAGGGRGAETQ
In short: as §1

[16] = biological target: T10, ELF3 (Homo sapiens, UniProt P78545 1-371); details: protein: recombinant; tags: N-terminal GST; dsDNA, one strand shown
T10 sequence: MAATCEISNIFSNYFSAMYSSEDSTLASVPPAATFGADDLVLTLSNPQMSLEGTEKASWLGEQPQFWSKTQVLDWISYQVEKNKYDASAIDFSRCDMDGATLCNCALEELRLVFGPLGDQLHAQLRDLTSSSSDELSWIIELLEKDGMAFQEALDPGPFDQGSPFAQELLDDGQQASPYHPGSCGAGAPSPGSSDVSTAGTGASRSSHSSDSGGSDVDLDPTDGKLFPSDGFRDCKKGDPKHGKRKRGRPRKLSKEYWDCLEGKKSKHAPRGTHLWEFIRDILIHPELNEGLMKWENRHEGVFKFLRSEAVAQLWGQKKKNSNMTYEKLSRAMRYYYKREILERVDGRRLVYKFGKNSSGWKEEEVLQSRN
In short: as §1

[17] = biological target: ETV1 (Homo sapiens, UniProt P50549 1-477); details: protein: recombinant; tags: N-terminal GST; dsDNA, one strand shown
Chain of ETV1 (P50549 whole entry): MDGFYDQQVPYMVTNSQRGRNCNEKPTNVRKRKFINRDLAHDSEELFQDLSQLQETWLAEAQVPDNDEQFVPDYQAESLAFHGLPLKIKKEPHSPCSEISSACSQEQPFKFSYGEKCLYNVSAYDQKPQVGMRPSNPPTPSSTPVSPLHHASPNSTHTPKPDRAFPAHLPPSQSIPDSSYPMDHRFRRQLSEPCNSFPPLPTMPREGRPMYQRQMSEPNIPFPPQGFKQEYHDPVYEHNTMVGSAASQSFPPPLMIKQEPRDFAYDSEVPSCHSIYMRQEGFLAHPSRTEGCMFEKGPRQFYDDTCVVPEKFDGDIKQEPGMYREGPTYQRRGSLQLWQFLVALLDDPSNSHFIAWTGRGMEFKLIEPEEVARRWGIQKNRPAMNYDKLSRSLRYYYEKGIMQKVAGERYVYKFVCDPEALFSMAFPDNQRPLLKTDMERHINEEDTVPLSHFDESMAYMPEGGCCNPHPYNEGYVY
In short: as §1

TGGTAG
binding signal [1]: 1.1 fold enrichment (6-mer frequency, TF over GST control) | binding signal [2]: 1.02 fold enrichment (6-mer frequency, TF over GST control) | binding signal [3]: 1.08 fold enrichment (6-mer frequency, TF over GST control) | binding signal [4]: 1 fold enrichment (6-mer frequency, TF over GST control) | binding signal [5]: 1.05 fold enrichment (6-mer frequency, TF over GST control) | binding signal [6]: 1.11 fold enrichment (6-mer frequency, TF over GST control) | binding signal [7]: 1.03 fold enrichment (6-mer frequency, TF over GST control) | binding signal [8]: 1.15 fold enrichment (6-mer frequency, TF over GST control) | binding signal [9]: 1.11 fold enrichment (6-mer frequency, TF over GST control) | binding signal [10]: 1.07 fold enrichment (6-mer frequency, TF over GST control) | binding signal [11]: 1.06 fold enrichment (6-mer frequency, TF over GST control) | binding signal [12]: 1.08 fold enrichment (6-mer frequency, TF over GST control) | binding signal [13]: 1.11 fold enrichment (6-mer frequency, TF over GST control) | binding signal [14]: 1.37 fold enrichment (6-mer frequency, TF over GST control) | binding signal [15]: 1.04 fold enrichment (6-mer frequency, TF over GST control) | binding signal [16]: 1.13 fold enrichment (6-mer frequency, TF over GST control) | binding signal [17]: 1.05 fold enrichment (6-mer frequency, TF over GST control)
